# Test results as given in PubChem BioAssay (NCATS).
# Inconclusive results are not listed. Entries that show only a call come without a potency. Unmarked numbers belong to inactive results. Active and inactive are the calls of the source. Unless noted, calls follow the shape of the dose curve; as a rule, active = well fitted curve in the direction sought with a large enough effect; inconclusive = small, poorly fitted or top-dose-only effect, or another doubt; inactive = no such curve, though single readings can be large; an effect the other way counts as inactive or inconclusive.
# Assays:
# [1] = target: N-terminal Xaa-Pro-Lys N-methyltransferase 1 (Homo sapiens) (UniProt Q9BV86); experiment: Confirmatory qHTS for Inhibitors of N-terminal methyltransferase 1 (NTMT1): MTaseGlo Assay (AID 1645874); conditions: NTMT1 enzyme, MTase-Glo SAH luminescence; also: potency is read from the fitted curve at half-maximal effect; nearly all actives have a fitted effect of over 65% in size
# How it was run: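 NTMT1 (125 nM) preincubated 15 min with compound and 100 uM SAM, then 1 uM SPKRIA peptide added for 30 min at room temperature. SAH detected by MTase-Glo luminescence; normalized to no-enzyme and DMSO controls, fitted to 4-parameter Hill.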
# [2] = Primary qHTS for small molecule stabilizers of the endoplasmic reticulum resident proteome: Secreted ER Calcium Modulated Protein (SERCaMP) assay (AID 1508630); conditions: SH-SY5Y GLuc-SERCaMP (Gaussia luciferase released on ER calcium loss) secretion, thapsigargin, luminescence; series mostly up to 38.4 µM
# How it was run: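 GLuc-SERCaMP-expressing SH-SY5Y cells, pretreated 16 h with compound, are challenged with thapsigargin to empty ER calcium stores; after 4 h, coelenterazine is added directly to the medium and luminescence is imaged.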
# [3] = A High-Content qHTS Against Drug Library for the Identification of Small Molecules that Inhibit DYT1 Early Onset Primary Dystonia-Associated Cell Pathology (AID 1645839; calls by dose curve); conditions: HEK293 Flp-In EGFP-delE TorsinA, punctate imaging, 48 h; series mostly up to 46.1 µM
# How it was run: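 In this high-content image screen, delE TorsinA mislocalization in inducible Flp-In 293 cells is scored as %pathology, with cell count serving as the counterscreen. Compound exposure lasts 48 h under tetracycline induction in reduced-serum medium.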
# [4] = target: Cytochrome P450 2D6 (Homo sapiens) (UniProt P10635); experiment: Cytochrome P450 family 2 subfamily D member 6 (CYP2D6) small molecule antagonists: luciferase biochemical (cell-free) qHTS assay (AID 1645840; active = well fitted curve in the direction sought with a large enough effect in the repeat runs; an effect the other way counts as inactive or inconclusive; also: nearly all actives have a fitted effect of over 55% in size; also: potency is read from the fitted curve at half-maximal effect); conditions: P450-Glo CYP2D6 enzyme, luciferin luminescence, 1 h; series mostly up to 57.4 µM
# How it was run: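 P450-Glo luminescent screen: recombinant CYP2D6 enzyme–proluciferin substrate mix preincubated with compound 10 min at room temperature, then NADPH regeneration added for 1 h at room temperature. Detection reagent added for 20 min; luciferin light read as relative luminescence units.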
# [5] = target: Cytochrome P450 2C9 (Homo sapiens) (UniProt P11712); experiment: Cytochrome P450 family 2 subfamily C member 9 (CYP2C9) small molecule antagonists: luciferase biochemical (cell-free) qHTS assay (AID 1645842; active = well fitted curve in the direction sought with a large enough effect in the repeat runs; an effect the other way counts as inactive or inconclusive; also: nearly all actives have a fitted effect of over 55% in size; also: potency is read from the fitted curve at half-maximal effect); conditions: P450-Glo CYP2C9 enzyme assay, luciferin luminescence; series mostly up to 57.4 µM
# How it was run: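 Luminescence, after 20 min with luciferin detection reagent, reflected CYP2C9 turnover during a 1 h NADPH-driven reaction at 37C. Enzyme-substrate mix contained 0.4% bovine serum albumin and was preincubated with compound 10 min at room temperature.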
# [6] = Primary qHTS for inhibitors of nuclear receptor binding SET domain protein 2 (NSD2) in an isogenic RCH-ACV NSD2 p.E1099K mutant (9B) (AID 1645876); conditions: RCH-ACV (leukaemia line) NSD2 E1099K (9B) viability, CellTiter-Glo, 72 h; series mostly up to 44.9 µM; also: nearly all actives have a fitted effect of over 70% in size; also: potency is read from the fitted curve at half-maximal effect
# [7] = target: Papain (Carica papaya) (UniProt P00784); experiment: Primary qHTS assay for inhibitors of the protease papain (AID 1645873); conditions: papain Z-FR-AMC cleavage, AMC fluorescence; series mostly up to 49.8 µM;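 also: papain turnover of Z-FR-AMC read as the AMC fluorescence gain over 10 min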
# Papain (Carica papaya), sequence (P00784 whole entry, looked up): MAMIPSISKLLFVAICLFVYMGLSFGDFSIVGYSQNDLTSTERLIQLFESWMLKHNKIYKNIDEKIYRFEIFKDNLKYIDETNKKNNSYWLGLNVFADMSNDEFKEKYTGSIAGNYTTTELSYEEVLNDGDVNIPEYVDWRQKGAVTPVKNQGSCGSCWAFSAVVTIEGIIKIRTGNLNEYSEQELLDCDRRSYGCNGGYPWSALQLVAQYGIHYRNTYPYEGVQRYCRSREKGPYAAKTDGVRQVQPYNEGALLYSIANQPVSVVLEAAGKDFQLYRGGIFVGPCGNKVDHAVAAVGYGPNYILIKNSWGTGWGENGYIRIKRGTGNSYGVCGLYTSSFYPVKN
# Cytochrome P450 2D6 (Homo sapiens), sequence (P10635 whole entry, looked up): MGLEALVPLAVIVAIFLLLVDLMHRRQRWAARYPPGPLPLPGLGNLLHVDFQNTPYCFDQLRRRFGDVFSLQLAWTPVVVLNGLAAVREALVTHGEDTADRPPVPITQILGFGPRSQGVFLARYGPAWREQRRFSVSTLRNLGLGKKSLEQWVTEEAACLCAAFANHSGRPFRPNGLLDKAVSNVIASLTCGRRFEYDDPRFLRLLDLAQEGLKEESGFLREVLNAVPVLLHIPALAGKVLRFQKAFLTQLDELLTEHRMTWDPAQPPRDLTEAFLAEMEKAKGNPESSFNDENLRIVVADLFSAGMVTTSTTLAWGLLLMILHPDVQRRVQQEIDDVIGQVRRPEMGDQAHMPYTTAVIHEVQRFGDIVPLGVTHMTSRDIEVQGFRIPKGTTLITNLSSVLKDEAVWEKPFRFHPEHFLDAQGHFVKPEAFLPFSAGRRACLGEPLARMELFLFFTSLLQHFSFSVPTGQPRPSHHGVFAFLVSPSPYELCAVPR
# Cytochrome P450 2C9 (Homo sapiens), sequence (P11712 whole entry, looked up): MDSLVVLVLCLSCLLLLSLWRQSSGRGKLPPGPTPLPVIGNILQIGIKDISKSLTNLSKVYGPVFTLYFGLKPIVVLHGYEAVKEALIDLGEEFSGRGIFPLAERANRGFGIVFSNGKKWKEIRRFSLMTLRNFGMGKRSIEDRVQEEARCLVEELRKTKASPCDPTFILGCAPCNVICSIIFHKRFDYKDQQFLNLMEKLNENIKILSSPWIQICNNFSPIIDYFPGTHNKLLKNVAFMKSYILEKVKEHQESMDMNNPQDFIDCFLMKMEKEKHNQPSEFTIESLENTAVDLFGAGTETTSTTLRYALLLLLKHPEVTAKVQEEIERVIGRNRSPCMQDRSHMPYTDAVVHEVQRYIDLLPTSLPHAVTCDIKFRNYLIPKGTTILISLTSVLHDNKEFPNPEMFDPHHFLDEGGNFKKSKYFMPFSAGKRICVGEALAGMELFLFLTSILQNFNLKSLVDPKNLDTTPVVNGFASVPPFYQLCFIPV
# N-terminal Xaa-Pro-Lys N-methyltransferase 1 (Homo sapiens), sequence (Q9BV86 whole entry, looked up): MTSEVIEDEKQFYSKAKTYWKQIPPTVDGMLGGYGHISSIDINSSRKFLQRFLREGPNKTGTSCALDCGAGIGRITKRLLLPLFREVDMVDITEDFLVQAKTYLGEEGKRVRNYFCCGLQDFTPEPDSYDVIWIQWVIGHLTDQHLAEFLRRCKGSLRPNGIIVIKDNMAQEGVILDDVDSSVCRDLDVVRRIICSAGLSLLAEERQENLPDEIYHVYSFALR
structure (smiles),measurement,setting,value
C=Cc1c(C)c2cc3[nH]c(cc4nc(cc5nc(cc1[nH]2)C(C)=C5CCC(=O)O)C(CCC(=O)O)=C4C)c(C)c3C=C,Potency,[1],34.5 µM (active)
CC(=O)O[C@@]12CO[C@@H]1C[C@H](O)[C@@]1(C)C(=O)[C@H](O)C3=C(C)[C@@H](OC(=O)[C@H](O)[C@@H](NC(=O)OC(C)(C)C)c4ccccc4)C[C@@](O)([C@@H](OC(=O)c4ccccc4)[C@H]21)C3(C)C,Potency,[2],inactive
same,Potency,[3],inactive
same,Potency,[4],inactive
same,Potency,[5],inactive
same,Potency,[6],0.0027 µM (active)
NCCNCCNCCNCCN,"activity change, negative = inhibition",[2],-1.31% [at 7.35 µM]
same,"% pathology change, negative = correction",[3],14.9% [at 9.22 µM]
same,"activity change, negative = inhibition",[4],12.4% [at 11.5 µM]
same,"activity change, negative = inhibition",[5],18.2% [at 11.5 µM]
same,"activity change, negative = viability loss",[6],-1.38% [at 9.23 µM]
CCCn1cnc2c1c(=O)n(CCCCC(C)=O)c(=O)n2C,Potency,[2],inactive
same,Potency,[3],inactive
same,Potency,[4],inactive
same,Potency,[5],inactive
same,Potency,[7],inactive
same,Potency,[6],inactive
OCC(CO)N[C@H]1C[C@](O)(CO)[C@@H](O)[C@H](O)[C@H]1O,Potency,[2],inactive
same,Potency,[3],inactive
same,Potency,[4],inactive
same,Potency,[5],inactive
same,Potency,[6],inactive
CC(O)COc1ccccc1 (stereo not given),Potency,[2],inactive
same,Potency,[3],inactive
same,Potency,[4],inactive
same,Potency,[5],inactive
same,Potency,[6],inactive
Nc1ccc(S(=O)(=O)Nc2nccs2)cc1,Potency,[2],inactive
same,Potency,[3],inactive
same,Potency,[4],inactive
same,Potency,[5],inactive
same,Potency,[6],inactive
O=c1[nH]cnc2c1ncn2[C@@H]1O[C@H](CO)[C@@H](O)[C@H]1O,Potency,[2],inactive
same,Potency,[3],inactive
same,Potency,[4],inactive
same,Potency,[5],inactive
same,Potency,[6],inactive
Nc1nc2c(ncn2CCC(CO)CO)c(=O)[nH]1,Potency,[2],inactive
same,Potency,[3],inactive
same,Potency,[4],inactive
same,Potency,[5],inactive
same,Potency,[6],inactive
NC(N)=NCCC[C@H](N)C(=O)O,Potency,[2],inactive
same,"% pathology change, negative = correction",[3],17.5% [at 4.63 µM]
same,"activity change, negative = inhibition",[4],2.59% [at 4.83 µM]
same,"activity change, negative = inhibition",[5],-6.78% [at 4.83 µM]
same,Potency,[7],inactive
same,outcome,[6],inactive [at 4.96 µM]
CCCCN1CCCC[C@H]1C(=O)Nc1c(C)cccc1C,Potency,[2],inactive
same,Potency,[3],inactive
same,Potency,[4],0.275 µM (active)
same,Potency,[5],inactive
same,Potency,[6],inactive
C[C@@H]1CN(c2c(F)c(F)c3c(=O)c(C(=O)O)cn(C4CC4)c3c2F)C[C@H](C)N1,Potency,[2],inactive
same,Potency,[3],inactive
same,Potency,[4],inactive
same,Potency,[5],inactive
same,Potency,[6],inactive
CC1(C)[C@@H]2CC[C@@]1(C)C(=O)C2,Potency,[2],inactive
same,Potency,[3],inactive
same,Potency,[4],inactive
same,Potency,[5],inactive
same,Potency,[6],inactive
CCCCCCCCCCCCCCCCCCOCC(O)CO (stereo not given),Potency,[2],inactive
same,Potency,[3],inactive
same,Potency,[4],inactive
same,Potency,[5],inactive
same,Potency,[6],inactive
NS(=O)(=O)c1cc2c(cc1Cl)NC(CSCc1ccccc1)=NS2(=O)=O,Potency,[2],inactive
same,Potency,[3],inactive
same,Potency,[4],13.8 µM (active)
same,Potency,[5],5.49 µM (active)
same,Potency,[6],inactive
CC[N+](CC)(CC)CCOc1ccc(/C=C/c2ccccc2)cc1,Potency,[2],inactive
same,Potency,[3],inactive
same,Potency,[4],0.617 µM (active)
same,Potency,[5],inactive
same,Potency,[6],2.11 µM (active)
CC(=O)CCC(=O)O,Potency,[2],inactive
same,Potency,[3],inactive
same,Potency,[4],inactive
same,Potency,[5],inactive
same,Potency,[6],inactive
COc1ccc2[nH]c(S(=O)Cc3ncc(C)c(OC)c3C)nc2n1 (stereo not given),Potency,[2],inactive
same,Potency,[3],inactive
same,Potency,[4],inactive
same,Potency,[5],10.7 µM (active)
same,Potency,[1],35.5 µM (active)
same,Potency,[6],inactive
CCN(CC)C(=O)Nc1ccc(OCC(O)CNC(C)(C)C)c(C(C)=O)c1 (stereo not given),Potency,[2],inactive
same,Potency,[3],inactive
same,Potency,[4],inactive
same,Potency,[5],inactive
same,Potency,[6],inactive
Cn1cc[nH]c1=S,Potency,[2],inactive
same,Potency,[3],inactive
same,Potency,[4],inactive
same,Potency,[5],inactive
same,Potency,[6],inactive
NS(=O)(=O)c1cc2c(cc1C(F)(F)F)NC(Cc1ccccc1)NS2(=O)=O (stereo not given),Potency,[2],inactive
same,Potency,[3],inactive
same,Potency,[4],inactive
same,Potency,[5],inactive
same,Potency,[6],inactive
O=C(O)c1ccccc1-c1ccc(C(F)(F)F)cc1,Potency,[2],inactive
same,Potency,[3],inactive
same,Potency,[4],inactive
same,Potency,[5],inactive
same,Potency,[6],inactive
Nc1ccc(S(=O)(=O)Nc2ccccc2)cc1,Potency,[2],inactive
same,Potency,[3],inactive
same,Potency,[4],inactive
same,Potency,[5],inactive
same,Potency,[6],inactive
Cc1cc(O)cc2c1O[C@](C)(CCC[C@H](C)CCC[C@H](C)CCCC(C)C)CC2,Potency,[2],inactive
same,Potency,[3],inactive
same,Potency,[4],inactive
same,Potency,[5],inactive
same,Potency,[6],inactive
O=c1cc[nH]c(=O)[nH]1,Potency,[2],inactive
same,Potency,[3],inactive
same,Potency,[4],inactive
same,Potency,[5],inactive
same,Potency,[6],inactive
C[C@](N)(Cc1ccc(O)cc1)C(=O)O,Potency,[2],inactive
same,"% pathology change, negative = correction",[3],14.7% [at 4.63 µM]
same,"activity change, negative = inhibition",[4],8.94% [at 4.83 µM]
same,"activity change, negative = inhibition",[5],1.65% [at 4.83 µM]
same,Potency,[7],inactive
same,"activity change, negative = viability loss",[6],-3.71% [at 4.96 µM]
CCn1cc(C(=O)O)c(=O)c2cnc(N3CCNCC3)nc21,Potency,[2],inactive
same,Potency,[3],inactive
same,Potency,[4],inactive
same,Potency,[5],inactive
same,Potency,[6],inactive
[O-][n+]1cccc(CO)c1,Potency,[2],inactive
same,Potency,[3],inactive
same,Potency,[4],inactive
same,Potency,[5],inactive
same,Potency,[6],inactive
O=S(=O)(O)c1cc(I)c(O)c2ncccc12,Potency,[2],inactive
same,Potency,[3],inactive
same,Potency,[4],inactive
same,Potency,[5],inactive
same,Potency,[6],inactive
CC(C)(C)NCC(O)COc1ccc(NC(=O)NC2CCCCC2)cc1 (stereo not given),Potency,[2],inactive
same,Potency,[3],inactive
same,Potency,[4],inactive
same,Potency,[5],inactive
same,Potency,[6],inactive
